In PubChem BioAssay (NCI) one finds growth data, which are given here for 40 compounds.

SMILES strings stand for the structures. Compounds without any hit were thinned out: in the full panel of roughly 83,000, 20% have a hit.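 Interpretation: 100, growth as untreated; towards 0, rising growth inhibition; 0, no net growth; 0 to -100, cell death. Compounds scoring below 10 were considered active.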 Unmarked numbers belong to inactive results. The source made the active and inactive calls.

The assay deals with A498 renal. The assay can be described thus: NCI-60 one-dose screen, 48 h (100 = growth as untreated, 0 = no growth, -100 = all killed). As to conditions: 10 µM unless noted. The protocol:
Growth inhibition of the A498 human tumor cell line is measured as a screen for anti-cancer activity. Cells are grown in 96 well plates and exposed to the test compound for 48 hours. Compounds are tested at a single concentration, which is 10^-5 M for most compounds. The reported endpoint is percent growth (GI% or GIPRCNT), where numbers from 0 - 100% represent growth inhibition, and numbers from -100% - 0 represent cell death. For example, a value of 40 represents 60% growth inhibition. A value of 0 means no net growth occurred over the course of the experiment. A value of -40 indicates 40% of cells at the beginning of the experiment died by the end of the experiment. A value of -100 means all cells are dead at the end of the experiment.
NCI-60 Human Tumor Cell Lines Screen was performed using the standard one-dose NCI protocol, which is described in more detail at https://dtp.cancer.gov/discovery_development/nci-60/default.htm.
Compounds with GIPRCNT values below 10 were considered active. Activity score was based on GIPRCNT using the following formula: […]
Score is 0 for GIPRCNT values of 100 or above, 50 for GIPRCNT values of 0, and 100 for GIPRCNT values of -100.
`Cc1ccc(Cn2c(O)c(N=NC(=O)c3ccc(S(N)(=O)=O)cc3)c3ccccc32)cc1`: the growth was 86.8%. On to `CC(C)(C)c1cc(C(=O)Nc2ccccc2C(=O)NCCN)cc(C(C)(C)C)c1`, for which the growth was -11.6% (active). The result for `O=C(Nc1ccccc1)Nc1ccc(C(=O)/C=C/c2ccc(N3CCCC3)cc2)cc1` reads 45.9%; that for `NC(=O)CC1C=CCC1` (stereo not given), 97.1%; that for `CCOc1ccc(/C=C(\C#N)c2cc3ccccc3[nH]2)cc1`, 56.9%. `CCN=Cc1c(O)c(O)c(C(C)C)c2cc(C)c(-c3c(C)cc4c(C(C)C)c(O)c(O)c(C=NCC)c4c3O)c(O)c12`: the growth was 69.5%. As for `Cn1cc(-c2noc(-c3cn(C)c4ncc(F)cc34)n2)c2ccccc21`, the growth was 62.9%. Next, `Fc1ccc(NC(=S)c2ccccc2)cc1`: 72.8%.

Turning to `CC1(C)CC[C@]2(C(=O)O)CC[C@]3(C)[C@H](CC[C@@H]4[C@@]5(C)CCC(=O)C(C)(C)[C@@H]5CC[C@]43C)[C@H]2[C@H]1OC(=O)C(F)(F)F`, the growth is -81.2% [100 µM] (active). The result for `COC(=O)[C@H](CC(C)C)NC(=O)NC(=O)NC(=O)CI` reads 82.8%; that for `Cc1cccc([N+](=O)[O-])c1I`, 93%. For `O=C(NCCCCCCCNC(=O)OCc1ccc2c(Cl)cc(Cl)c(O)c2n1)OCc1ccc2c(Cl)cc(Cl)c(O)c2n1`, the growth was -80.6% (active). Regarding `Clc1ccc2nc(-c3ccc(-c4ccc(/C=N/NC5=NCCN5)cc4)s3)cn2c1`, the growth is 76.6%.

Turning to `C[C@@H]1C[C@H]2C(=O)O[C@@H](C)[C@H](NC(=O)[C@H](Cc3cc(F)cc(F)c3)NC(=O)Nc3ccc(Cl)cc3F)C(=O)N3C[C@H](O)C[C@H]3C(=O)N3CCN(C)C[C@H]3C(=O)N[C@@H](C)C(=O)N2C1`, the growth is 33.1%. On to `Cc1cc(-c2ccc(N=Nc3c(S(=O)(=O)O)cc4cc(S(=O)(=O)O)cc(N)c4c3O)c(C)c2)ccc1N=Nc1cc(S(=O)(=O)O)c2ccccc2c1O`, for which the growth is 96.4%. Take `CCOC(=O)Nc1ccc2c(c1)/C(=N\NC(=S)NC)c1ccccc1-2`: the growth was 33.6%. As to `O=C(CCCSc1nc(-c2ccccc2)cc(-c2ccccc2)n1)NO`, the growth is -15.6% (active). Consider `O=C1CC(c2ccccc2)Cc2nc3ccc(Br)cc3cc21` (stereo not given), for which the growth is -12.4% (active). For the compound `O=C1Nc2ccccc2/C1=C/C(=O)c1ccc(N2CCCCC2)cc1`, the growth was 95.8%. `O=C(O)c1cccc(CN2CCN(c3cc4c(cc3F)c(=O)c(C(=O)O)cn4C3CC3)CC2)c1O`: the growth is 106%. As to `C[C@@H](NC(=O)[C@@H](CC(=O)N1CCC(N2CCCCC2)CC1)N1C(=O)[C@@H](N2C(=O)OC[C@@H]2c2ccccc2)[C@H]1/C=C/c1cccc(Cl)c1)c1ccccc1`, the growth is 84.6%. `c1coc2occoc=2o1`: the growth is 107%. On to `COc1ncnc2c(-c3ccccc3)cn(COCc3ccccc3)c12`, for which the growth was 51.9%.

For the compound `CC1=CCc2ccccc21`, the growth was 89.9%. For the compound `O=C(N/N=C1\c2ccccc2-c2cccc(C(=O)O)c21)c1ccc(O)cc1`, the growth was 73.1%.

Turning to `COc1ccc(/C=C(/C(=O)c2ccc(Cl)cc2)C(=O)C(F)(F)F)cc1`, the growth was 82.4%.

Consider `O=C(O)CC1CCCCC1c1ccccc1` (stereo not given), for which the growth is 122%. As to `CCN(CC)c1ccc2cc(NC(=O)OCCNC(=O)CCNC(=O)[C@H](CC(C)C)NC(=O)C(C)(C)NC(=O)C(C)(C)NC(=O)[C@H](CC(C)C)NC(=O)CCNC(=O)C(C)(C)NC(=O)[C@H](CC(C)C)NC(=O)CCNC(=O)[C@@](C)(CC)NC(=O)[C@H](C)NC(=O)CCNC(=O)C(C)(C)NC(=O)[C@H](C)NC(=O)[C@@H]3CCCN3C(=O)[C@@](C)(CC)NC(=O)[C@H](Cc3ccccc3)NC(=O)C3CCCN3C(=O)C(C)(C)NC(=O)C3CCCN3C(=O)C(C)(C)NC(C)=O)c(=O)oc2c1` (stereo not given in full), the growth was -98.5% (active). As to `CCOC(=O)c1c[nH]n2c(=S)ncnc12`, the growth is 98.5%. Next, `C=C(C)[C@@H]1CC[C@]2(COCCC#N)CC[C@]3(C)[C@H](CC[C@@H]4[C@@](C)(CCCNCCC#N)[C@H](C(=C)C)CC[C@]43C)[C@@H]12`: 90.5% [100 µM]; `COc1cc2c(cc1OC(C)=O)C(=O)CCCC2`: 68.3%; `COC(=O)c1c(C)[nH]c(/C=C2\N=C(c3ccc[nH]3)C=C2OC)c1C`: 0.235% (active). As for `CN(Cc1cccc(C(F)(F)F)c1)C(=O)[C@@H](CC(=O)N1CCC(N2CCCCC2)CC1)N1C(=O)[C@@H](N2C(=O)OC[C@@H]2c2ccccc2)[C@H]1/C=C/c1ccccc1`, the growth is 63%.

Regarding `CCN(CC)CCS(=O)(=O)CCNc1ccnc2cc(Cl)ccc12`, the growth is -29.1% (active). `C=C(C)[C@@H]1CC[C@]2(C(N)=O)CC[C@]3(C)[C@H](CC[C@@H]4[C@@]5(C)C/C(=C/c6cccnc6)[C@H](O)C(C)(C)[C@@H]5CC[C@]43C)[C@@H]12`: the growth was 61.9% [100 µM]. Turning to `CCN(CC)c1ccc2cc(C(Nc3ccc(Cl)cc3)c3nnnn3C(C)(C)C)c(=O)oc2c1` (stereo not given), the growth is 81%. For `C=C(C)[C@@H]1CC[C@]2(C(N)=O)CC[C@]3(C)[C@H](CC[C@@H]4[C@@]5(C)CC[C@H](O)C(C)(C)[C@@H]5CC[C@]43C)[C@@H]12`, the growth was -28.3% [100 µM] (active). Regarding `CC1Cc2c(Cl)ncnc2N(C)c2ccc(O)cc21` (stereo not given), the growth was 94.1%.

For `COc1ccc(/C=C(/C2=NCCN2)n2ccc3ccccc32)cc1`, the growth is 89%. As to `O=C(Nc1cc(F)cc2cccnc12)c1cnc(N2CCNCC2)cn1`, the growth is 88.7%.
